About 3,000 (1%) of roughly 290,000 compounds were called active. No stated cut-off is given here; in the data, active means inhibition mostly above about 36% (no sharp cut-off); inactive means mostly below about 34%. The entries come from a sample that favours actives as a whole.
Assay: NOD1 signaling inhibitors, primary screen, cell-based, luminescence, uHTS (AID 1578);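 further: HEK-293T reporter cells stimulated with the NOD1 agonist gamma-tri-DAP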
Settings: NOD1-driven NF-kB luciferase reporter cells, at 4 µM, active compounds read high
With `Cc1cc(C)nc(-n2nc(C)c(Br)c2Nc2ccc(Br)cc2)n1` the inhibition was -10.9% (inactive).
For `O=C1N=C(N2CCOCC2)S/C1=C\c1ccncc1`, the inhibition was -7.7% (inactive).
For `Nc1c(Br)c(=O)[nH]c(=O)n1-c1ccccc1`, the inhibition was 6.9% (inactive).
In the case of `Cc1ccc(C)c(NC(=O)C2CCCN(S(=O)(=O)c3c(C)noc3/C=C/N(C)C)C2)c1` (stereo not given), the inhibition was -11.5% (inactive).
With `CCOC(=O)C(C)n1nc(-c2ccccc2)c2ccccc2c1=O` (stereo not given) the inhibition was 36.3% (active).
With `CCCc1nnc(SCC(=O)O)n1CC` the inhibition was -9.2% (inactive).
With `O=C(N/N=C(\CC(=O)c1cccs1)C(F)(F)F)c1ccncc1` the inhibition was -3.7% (inactive).
In the case of `CCOc1ccc(NC(=O)c2cccc(NC(=O)c3ccccc3)c2)cc1`, the inhibition was 4.1% (inactive).
With `COc1ccc(C(=O)Nc2ccc3c(c2)C(=O)N(C)C3=O)cc1OC` the inhibition was -3.5% (inactive).
With `Cc1c(C(=O)Nc2ccc3c(c2)OCCO3)sc2nc(-c3ccccc3)cn12` the inhibition was 79.1% (active).
With `CC(=O)c1cccc(OCC(O)CNCC2COc3ccccc3O2)c1` (stereo not given) the inhibition was 37.9% (active).
In the case of `O=S(=O)(c1ccccc1)N(Cc1ccccc1)c1ccccn1`, the inhibition was -18.3% (inactive).
In the case of `COc1ccc(Sc2nnc(Cc3ccccc3)c3ccccc23)cc1`, the inhibition was 46.4% (inactive).
With `Fc1ccc(-n2nnc(-c3nccs3)n2)cc1` the inhibition was -26% (inactive).
With `O=C1c2ccccc2C2=Nc3ccccc3SC(c3cccc(F)c3)C12` (stereo not given) the inhibition was 49.7% (inactive).
For `O=C(N/N=C\c1ccc(Cl)s1)C1COc2ccccc2O1` (stereo not given), the inhibition was -4.2% (inactive).
In the case of `N[C@@H](Cc1cc(I)c(Oc2ccc(O)c(I)c2)c(I)c1)C(=O)O`, the inhibition was 14.2% (inactive).
For `O=C(CCC(=O)N(c1cccc(F)c1)C(C(=O)NC1CCCC1)c1ccncc1)Nc1cccnc1` (stereo not given), the inhibition was -42.2% (inactive).
With `Nc1nonc1C(=O)N/N=C/c1ccc(-c2cccc([N+](=O)[O-])c2)o1` the inhibition was 5.4% (inactive).
In the case of `COc1cc(Cl)cc(/C=C/c2ccc3cccc(O)c3n2)c1OC`, the inhibition was 8.1% (inactive).
With `Cc1ccc(S(=O)(=O)C(C#N)c2nc3ccccc3nc2OCCO)cc1` (stereo not given) the inhibition was -27.7% (inactive).
With `Cc1ccc(-c2ccc(/C=C3\C(=O)ON=C3c3ccccc3)o2)c([N+](=O)[O-])c1` the inhibition was 70.5% (active).
For `CN1CCN(c2nc3ccccc3nc2C(C#N)C(=O)OC2CCCCC2)CC1` (stereo not given), the inhibition was 11.4% (inactive).
For `O=c1c(Cl)c(NCCCO)cnn1-c1nc2ccccc2[nH]1`, the inhibition was 10.3% (inactive).
For `Cc1ccc(C(=O)N(Cc2cccnc2)Cc2cc3cc(C)ccc3n3nnnc23)cc1`, the inhibition was 52% (active).
With `O=C(NCc1cn2ccccc2n1)c1ccco1` the inhibition was 54% (active).
With `c1ccc2c(CCNc3ncnc4nc[nH]c34)cccc2c1` the inhibition was 62% (active).
For `Cc1ccc(CNC(=O)CNS(=O)(=O)c2cccc3nsnc23)cc1`, the inhibition was -18.7% (inactive).
For `CN(CC(=O)Nc1ccc(Cl)c(Cl)c1)C1CCCCC1`, the inhibition was -29.4% (inactive).
With `NC(=S)NN=C1c2cc(OCCN3CCOCC3)ccc2-c2ccc(OCCN3CCOCC3)cc21` the inhibition was 42.8% (active).
For `Oc1c(Br)cc(Br)cc1CNn1cnnc1`, the inhibition was 5.1% (inactive).
In the case of `C=CCNC(=S)NC(=O)c1ccc(C)c(Br)c1`, the inhibition was -4.3% (inactive).
For `CCOc1ccc(-c2nc(N)ncc2-c2ccc(Cl)cc2)c(O)c1`, the inhibition was 34.1% (active).
In the case of `Cc1ccnc(N2CCN(C(=O)CSc3nc4ccccc4nc3N3CCC(C)CC3)CC2)c1`, the inhibition was 3.8% (inactive).
With `O=C(O)CCCNC(=O)c1cncc(O)c1` the inhibition was 15.1% (inactive).
For `CCCc1cc(=O)[nH]c(SCC(=O)NCCC2=CCCCC2)n1`, the inhibition was -16.8% (inactive).
For `Cc1c(CBr)[n+](=O)c2c(n1[O-])C(Br)CCC2Br` (stereo not given), the inhibition was -9.7% (inactive).
In the case of `Cc1nn(-c2nc3ccccc3[nH]2)c(=O)c2ccccc12`, the inhibition was 94.4% (active).
In the case of `Cc1ccccc1OCc1nc2ccccc2c(=O)n1/N=C/c1ccco1`, the inhibition was 31.5% (inactive).
In the case of `O=C(c1ccc2c3c(cccc13)CC2)C1CCCN(C(=O)c2ccc[n+]([O-])c2)C1` (stereo not given), the inhibition was 10.8% (inactive).
In the case of `CC(C)CN=C(NS(=O)(=O)c1ccccc1)C(Cl)(Cl)Cl`, the inhibition was 34.3% (inactive).
With `Cc1ccccc1-c1nsc(SCC(=O)c2ccc(Cl)cc2)n1` the inhibition was -4.8% (inactive).
With `CCCCCCN1C=CC(=C2C(=O)c3ccccc3C2=O)C=C1` the inhibition was 80.8% (active).
For `Cc1ccc(NC(=O)c2cncc(Br)c2)nc1`, the inhibition was -55.8% (inactive).
For `OCCSc1nc(N2CCOCC2)nc(N2CCOCC2)n1`, the inhibition was -22.8% (inactive).
In the case of `Cc1cccn2cc(-c3cc4ccccc4oc3=O)nc12`, the inhibition was -21.9% (inactive).
In the case of `COC(=O)C1=C(C)Nc2c(c(=O)n(C)c(=O)n2C)C1c1cccnc1` (stereo not given), the inhibition was -10.6% (inactive).
For `O=C(O)c1cccc(NC(=S)N/N=C/c2ccccc2OCc2cccc(Br)c2)c1`, the inhibition was -13.5% (inactive).
With `O=C(Nc1ccccc1)C1C2CCC3C(CCC21)C3(Cl)Cl` (stereo not given) the inhibition was -42.4% (inactive).
With `COCCCNC(c1ccccc1)c1ccncc1` (stereo not given) the inhibition was -23.2% (inactive).
With `Cc1ccc2oc(-c3ccc(NC(=O)c4cccnc4)cc3)nc2c1` the inhibition was -27.5% (inactive).
With `CCc1c(C)nc2ncnn2c1NCCc1ccc(Cl)cc1` the inhibition was 57.5% (active).
With `Cc1cccc(-c2nc(CS(=O)CC(=O)NC(C)CCc3ccccc3)c(C)o2)c1` (stereo not given) the inhibition was 20.6% (inactive).
For `CCOc1cc(Cl)c(NC(=O)CC)cc1OCC`, the inhibition was -18.6% (inactive).
For `Cc1ccc(-n2c(C)n[nH]c2=S)cc1C`, the inhibition was 3.4% (inactive).
For `O=C(NC(=S)Nc1nc(-c2cccc([N+](=O)[O-])c2)cs1)c1ccccc1Cl`, the inhibition was -36.4% (inactive).
With `COC(=O)Cn1c(=O)c(C(=O)CCl)c(N)n(Cc2ccccc2)c1=O` the inhibition was 69.8% (active).
In the case of `COCCN1C(=O)c2ccccc2C(C(=O)N2CCN(c3ccccn3)CC2)C1c1ccc(F)cc1` (stereo not given), the inhibition was 13.2% (inactive).
For `c1cncc(-c2nnc3sc(C4CCCCC4)nn23)c1`, the inhibition was -14.1% (inactive).
For `CCOC(=O)NNC1CC(=O)N(c2ccccc2)C1=O` (stereo not given), the inhibition was -12% (inactive).
For `COc1ccc(S(=O)(=O)Nc2cccc(S(=O)(=O)N3CCCCCC3)c2)cc1`, the inhibition was -27% (inactive).
In the case of `COc1ccc(-c2oc(NC(=O)c3ccc(C)cc3)c(C#N)c2-c2ccc(OC)cc2)cc1`, the inhibition was -18.9% (inactive).
For `CN1CCN(c2nc3ccccc3nc2C(C#N)S(=O)(=O)c2ccccc2)CC1` (stereo not given), the inhibition was -5.2% (inactive).
In the case of `Nc1ccc(-c2nc3ccccc3o2)cc1`, the inhibition was 5.8% (inactive).
With `CCc1nc(C)cn1S(=O)(=O)c1ccc(Br)cc1` the inhibition was -17.6% (inactive).

Source: PubChem BioAssay AID1578 (Sanford-Burnham Center for Chemical Genomics, 2009)
